Experimental data published in PubChem BioAssay (NCI).
Compounds without any hit were thinned out: in the full panel of roughly 83,000, 20% have a hit.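 Single-dose data. Exposure time 48 hours. Values below 10 considered active.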 Active and inactive are the calls of the source.

These molecules were tested on HOP-62 NSCLC (assay: NCI-60 one-dose screen, 48 h (100 = growth as untreated, 0 = no growth, -100 = all killed)). Conditions: 10 µM unless noted.

SMILES | growth
CC1(C)CC[C@]2(C(=O)O)CC[C@]3(C)C(=CCC4[C@@]5(C)C[C@@H](O)[C@@H]6OC(c7ccccc7O)OC[C@@]6(C)C5CC[C@]43C)C2C1 (stereo partly drawn) | 45.6% (inactive)
CN(c1ccc(Br)cc1)S(=O)(=O)c1ccc(-c2cnc(C3CC3)o2)cc1 | 41.3% (inactive)
CN1CCN(c2nc(-c3csc(-c4ccncc4)n3)cc3ccccc23)CC1 | 85% (inactive)
O=C(O)c1ccc(-n2cc(CNc3ccc(F)cc3)c(-c3ccc(C(F)(F)F)cc3)n2)cc1 | 81.3% (inactive)
CSc1nccc(-c2c(-c3ccc(F)c(OCc4ccc(F)cc4)c3)nc3sccn23)n1 | 104% (inactive)
O=C(COc1ccc(C2SCC(=O)N2c2ccccc2)cc1)c1ccccc1 (stereo not drawn) | 95.6% (inactive)
O=C(O)CNS(=O)(=O)c1ccc(Oc2ccc(S(=O)(=O)NCC(=O)O)cc2)cc1 | 91.9% (inactive)
Cn1nc(Nc2ccccc2)c(C(=O)NN)c1N | 99.8% (inactive)
COc1cc(/C=N/n2cnc3oc(-c4ccccc4)cc3c2=N)cc(CN2CCN(C)CC2)c1O | 88.1% (inactive)
CC(C)SC1=NC(=C(C(=N1)NC2=ClC=CC=C2)C#N)C3=CC=CC=C3 | 72.9% (inactive)
NS(=O)(=O)c1ccc(Nc2nc(N/N=C/c3ccc(F)cc3)nc(Nc3ccccc3)n2)cc1 | 17.9% (inactive)
C#C[C@]1(O)CC[C@H]2[C@@H]3CC=C4c5sc(Nc6cccc(C)n6)nc5CC[C@]4(C)[C@H]3CC[C@@]21C | 16.5% (inactive)
CNC(=O)c1cc(Oc2ccc3nc(NC(=O)c4cc(C)cc(C)c4)sc3c2)ccn1 | 98.6% (inactive)
C=C(C)[C@@H]1CC[C@]2(COS(C)(=O)=O)CC[C@]3(C)[C@H](CC[C@@H]4[C@@]5(C)CCCNC(C)(C)[C@@H]5CC[C@]43C)[C@@H]12 | 101% (inactive)
CC(C)=CCc1c2c(c(O)c3c1O[C@]14C(=C[C@@H]5C[C@H]1C(C)(C)O[C@@]4(C/C=C(/C)C(=O)O)C5=O)C3=O)CC(O)C(C)(C)O2 (stereo partly drawn) | -19.3% (active)
O=C(Cn1cc(CN2C(=O)c3ccc([N+](=O)[O-])cc3C2=O)nn1)Nc1ccccc1Br | 109% (inactive)
COc1cc(-c2nc(SCc3ccc(C)cc3)[nH]c(=O)c2C#N)ccc1OCc1ccccc1 | 104% (inactive)
CC(C)N=C(N/C(N)=N/c1nc2ccccc2s1)NC(C)C | 55.4% (inactive)
O=C(Nc1cc(Cl)cc(Cl)c1)Nc1ccc2oc(=O)ccc2c1 | 40.5% (inactive)

SMILES | growth
CS(=O)(=O)c1nccc(-c2c(-c3ccc(F)c(OCc4ccccc4)c3)nc3sccn23)n1 | 105% (inactive)
COc1ccc(C2C(C#N)=C(N)Oc3c2sc2ccc(C)cc32)cc1 (stereo not drawn) | 30.1% (inactive)
C#C[C@]1(O)CC[C@H]2[C@@H]3CC=C4c5sc(-c6ccccn6)nc5CC[C@]4(C)[C@H]3CC[C@@]21C | 77.5% (inactive)
COc1ccc(OC)c([C@H]2c3[nH]c4ccccc4c3C[C@H]3C(=O)N(CCCCCCC(=O)NO)CC(=O)N23)c1 | 85.4% (inactive)
Cc1cnc2nc(NN)[nH]n12 | 93% (inactive)
COc1ccc(-c2nc3cc(Cl)c(Cl)cc3n2CC(=O)N=Nc2c(O)[nH]c3ccc(Br)cc23)cc1 | -50.2% (active)
O=C(NCCCCCCNC(=O)c1c2c(nc3ccccc13)-c1cccnc1SC2)c1c2c(nc3ccccc13)-c1cccnc1SC2 | 43.9% (inactive)
COc1ccc(-c2ccc3c4c(cccc24)C(=O)N(N2C(=O)c4cccc5cccc(c45)C2=O)C3=O)cc1 | 92.7% (inactive)
COc1ccc(-c2nc3cc(Cl)c(Cl)cc3n2CC(=O)N=Nc2c(O)[nH]c3ccc(Cl)cc23)cc1 | 0.657% (active)
CCOC(=O)c1c(NCC(=O)Nc2ccc(Br)cc2)sc2c1CCCC2 | 69.2% (inactive)
CN1C(=O)/C(=C/C=C/c2ccco2)SC1=S | 93.8% (inactive)
COc1ccc(-c2nnc(SCc3ccc(O)c4ncccc34)o2)cc1 | 32.2% (inactive)
C#CCOc1ccc(/C=N/Nc2nc(-c3cc4cc(Br)cc(Br)c4oc3=O)cs2)cc1 | 105% (inactive)
CS(=O)c1nccc(-c2c(-c3ccc(F)c(OCCc4ccc(F)cc4)c3)nc3sccn23)n1 (stereo not drawn) | 99.7% (inactive)
O=C1[C@@H]2Cc3c([nH]c4ccccc34)[C@H](c3c(Cl)cccc3Cl)N2C(=O)CN1C1CCN(Cc2c(F)cccc2F)CC1 | 92.9% (inactive)
NNC(=O)c1sc2nc(-c3cnccn3)cc(-c3cccs3)c2c1N | 91.6% (inactive)
Cn1cc(-c2nnc(N)nc2-c2cn(C)c3ccc(F)cc23)c2cc(F)ccc21 | 90.7% (inactive)
COc1ccccc1/C=C/C=N/NC1=NC2C(S1)N(C)C(=O)N2c1ccccc1 (stereo not drawn) | 46% (inactive)
C[C@H]1[C@H](C)CC[C@]2(COC(=O)c3cccnc3)CC[C@]3(C)C(=CC[C@@H]4[C@@]5(C)CCCNC(C)(C)[C@@H]5CC[C@]43C)[C@H]12 | 99.8% (inactive)
